# Experimental data as given in the supplement of paper PMC6555819.
# Assays:
# Experiment in all cases: PBM binding z-score (relative to random genomic background probes); higher = stronger binding; sequences stand for … in GC…GCGATTGACAGCGTAGAATGAAGG
# [1] = system: PPARg:RXRa DBDmut IVT, anti-RXR (DBD mutation: RXRa K156A/R161A, NR concentration 270 nM, RXRa partner concentration 90 nM)
# In short: (§1)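 Binding z-scores were set against random background probes. The data came from custom Agilent 4×180K protein-binding microarrays carrying double-stranded probes with 34-nt variable regions, incubated 1 h with ligand-free nuclear receptor dimers. Partner-specific antibodies detected binding, and scanned fluorescence was regression-normalized.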
# [2] = system: PPARg:RXRa IVT, anti-PPARg (NR concentration 270 nM, RXRa partner concentration 90 nM)
# In short: as §1
# [3] = system: PPARg DBDmut:RXRa IVT, anti-PPARg (DBD mutation: PPARg1 K132A/R137A, NR concentration 270 nM, RXRa partner concentration 90 nM)
# In short: as §1
# [4] = system: PPARg DBDmut IVT, anti-PPARg (DBD mutation: PPARg1 K132A/R137A, NR concentration 270 nM)
# In short: as §1
# [5] = system: PPARg homodimer (NR concentration 180 nM)
# In short: as §1
# [6] = system: PXR:RXRa (NR concentration 270 nM, RXRa partner concentration 90 nM)
# In short: as §1
# [7] = system: PXR homodimer (NR concentration 270 nM)
# In short: as §1
# [8] = system: RARa:RXR (NR concentration 270 nM, RXRa partner concentration 90 nM)
# In short: as §1
# [9] = system: RARa homodimer (NR concentration 270 nM)
# In short: as §1
# [10] = system: RARb:RXRa (NR concentration 270 nM, RXRa partner concentration 90 nM)
# In short: as §1
# [11] = system: RARb homodimer (NR concentration 270 nM)
# In short: as §1
# [12] = system: RARg:RXRa (NR concentration 270 nM, RXRa partner concentration 90 nM)
# In short: as §1
# [13] = system: RARg homodimer (NR concentration 270 nM)
# In short: as §1
# [14] = system: RXRa DBDmut IVT, anti-RXR (DBD mutation: RXRa K156A/R161A, NR concentration 90 nM)
# In short: as §1
# [15] = system: RXRa homodimer (NR concentration 180 nM)
# In short: as §1
# [16] = system: THRa:RXRa (NR concentration 90 nM, RXRa partner concentration 90 nM)
# In short: as §1
# [17] = system: THRa homodimer (NR concentration 90 nM)
# In short: as §1
# [18] = system: VDR homodimer (NR concentration 270 nM)
# In short: as §1
Sequence,PBM binding z-score [1],PBM binding z-score [2],PBM binding z-score [3],PBM binding z-score [4],PBM binding z-score [5],PBM binding z-score [6],PBM binding z-score [7],PBM binding z-score [8],PBM binding z-score [9],PBM binding z-score [10],PBM binding z-score [11],PBM binding z-score [12],PBM binding z-score [13],PBM binding z-score [14],PBM binding z-score [15],PBM binding z-score [16],PBM binding z-score [17],PBM binding z-score [18]
AGAAGGAGGGCACGCTGAGTTGATAGCAGAGTAG,4.39,4.02,0.794,0.398,0.378,1.16,0.294,0.766,-0.141,2.32,1.4,1.94,2.17,0.783,1.2,1.13,-0.112,1.04
TCTTGGAGATCAATAGAGGTTAAGAAAGTGCGCT,0.87,0.273,0.0631,-0.22,0.19,3.33,-0.00174,1.94,0.245,0.9,1.39,0.878,0.376,0.544,1.5,3.19,-0.339,0.159
ATCTCTAGGTAAAGATAGTTCATTGAATGCAAAT,1.7,1.76,1.3,1.29,0.829,2.33,1.98,1.25,1.34,1.06,1.46,1.01,0.983,0.467,0.854,1.28,0.302,1.98
TCGAGTAGGTTAGGGGCATCCAGAATGGCGTCGA,1.78,1.45,-0.511,-0.719,0.537,0.349,-0.0589,0.496,-0.597,1.18,1.01,0.269,0.268,0.271,0.71,1.05,0.256,0.462
AATACAGGGTCATCGTAGGCCAGAGCACGCACAG,2.92,4.29,2.99,0.869,3.33,4.96,0.778,5.48,0.827,4.21,3.55,5.92,5.24,3.61,6.36,4.52,1.4,3.18
CGTCCAAGCTCAATGCTAGGTCAGTGAAAGCATT,0.189,0.0626,-1.2,-1.34,-0.137,0.0332,-0.275,0.319,-0.477,0.961,1.84,0.587,0.598,-0.0158,-0.025,1.09,0.344,-0.453
CGAACTAGGTCATTGACAGGACAGGGAATAGTAA,8.02,8.21,2.18,1.03,1.49,1.43,0.107,2.22,0.195,3.69,2.89,4.58,4.36,2.18,2.59,2.99,1.01,1.02
TCTTGCAGATCAGCAGGTTAAGAAAGCTGGCCAA,0.806,-0.167,-1.23,-0.975,-0.869,-0.219,-1.1,0.16,-1.56,0.155,-0.126,-0.0186,-0.618,-0.0927,0.33,0.0241,-0.879,-0.987
TAGCCTAGGTCTTGGGCCAGTATACCACGCGAAC,-0.718,-0.4,-0.0485,-0.703,-0.0751,-0.448,-0.379,-0.298,-0.982,0.162,0.192,-0.191,-0.198,-0.835,-0.0837,0.0232,0.0319,-0.506
TATCCTAGGTCATGGGCCAGTATACCACGCGAAC,4.23,5.29,1.4,1.68,1.22,2.25,0.762,2.93,1.01,4.06,3.35,4.47,5.04,0.933,3.99,3.54,2.41,1.05
CCTACTGGGCCATTCAAAGGTCATTGATCATATG,4.67,4.81,-0.127,-0.542,2.61,5,2.28,5.19,0.686,3.72,4.5,4.85,3.67,0.609,4.61,3.25,0.994,2.4
CTCGAATGGTCGTGCTCAGGTGAGTATACCAAAC,-0.307,0.137,-1.36,0.0362,-1,-0.335,-0.382,0.107,0.169,0.0892,0.249,-0.157,-0.12,-0.0041,-0.189,1.11,0.835,-0.378
TCATATAGGTTAACAGGTGAAAGTCCGTAAGTTA,5.79,5.64,2.16,1.92,1.58,1.46,0.372,1.93,1.1,2.08,1.85,2.13,1.57,1.53,2.09,1.39,0.525,0.443
ACAATTAGTTGACTTAGGGCAACCGATACGACGC,0.0819,0.506,0.981,1.45,0.921,-0.00518,0.761,0.318,0.646,0.888,1.03,0.677,0.936,0.628,0.455,1.37,0.444,0.709
CTCGAAAGGTCGTGCTCAGGTGAGGATACCAAAC,0.783,1.73,-0.368,0.176,1.74,3.15,0.182,3.92,0.325,3.94,2.88,5.12,3.74,2.24,4.62,4.22,2.06,0.965
TTACCAAGGTGAGCTGAGGTCGGTGATCCAACTC,0.759,1.6,-0.343,-0.369,-0.703,2.47,-0.308,1.19,-0.395,1.52,1.46,0.608,0.586,-0.659,0.505,4.31,1.25,0.0612

Sequence,PBM binding z-score [1],PBM binding z-score [2],PBM binding z-score [3],PBM binding z-score [4],PBM binding z-score [5],PBM binding z-score [6],PBM binding z-score [7],PBM binding z-score [8],PBM binding z-score [9],PBM binding z-score [10],PBM binding z-score [11],PBM binding z-score [12],PBM binding z-score [13],PBM binding z-score [14],PBM binding z-score [15],PBM binding z-score [16],PBM binding z-score [17],PBM binding z-score [18]
TAGCCTAGGTCATTGGGCCAGCATAGTACGCATC,2.61,3.89,0.103,-0.682,0.524,1.58,-0.351,2.11,-0.399,3.64,2.94,3.88,4.34,1.49,3.01,2.76,0.613,0.817
GCGACCGGGGCATCAGCAGGTTACCATAACTTAA,0.0389,0.384,-1.59,-1.19,0.373,0.411,-0.173,0.981,-0.42,1.3,1.37,2.27,1.64,-0.302,0.943,1.61,0.295,-0.185
ACCCGGAGGACAAAGGTCAGAGCTACGCCAGTGA,0.224,2.99,-0.0126,-0.296,2.98,4.14,0.302,5,0.962,4.51,4.67,6.15,5.22,0.737,4.97,3.4,0.681,1.24
ATATGTAGGTTAAGGGTCCTTCAGGTTGGTTCGC,7.65,7.29,1.78,0.916,2.1,1.1,0.435,1.23,0.703,1.24,1.37,1.03,1.09,0.575,1.59,1.15,0.749,1.01
TGTCAAAGTTCAAAGGTAACTTAAGTATCCACAC,0.229,4.39,1.49,1.25,2.75,5.84,3.49,6.36,1.36,5.23,3.71,6.26,6.11,4.5,7.54,3.6,-0.309,4.03
GCTGCTAGGTCAGGCTGGTCAGCTAACGGGTACG,3.75,2.35,-1.05,-1.02,-0.17,-0.0298,-0.747,0.0805,-0.715,3.35,2.55,2.75,4.34,0.391,1.07,1.63,0.201,-0.177
CGAACTAGGTCATACAGGACAGTGAATACATTGA,8.15,8.47,4.73,2,1.93,1.48,0.551,2,0.758,3.5,2.68,3.77,4.03,2.32,2.68,2.83,1.2,1.57
CCTACTGGGCCAAAAAGGACATTGATGCCGATAA,3.5,2.63,-0.447,0.0111,0.363,-0.396,0.177,-0.191,0.526,0.68,0.641,0.266,0.586,-0.359,-0.202,0.101,-0.447,0.158
TCTGCTAGGTCAGTTGGTCAGCTCACGAGCTGCC,3.21,3.07,0.484,0.713,-0.202,0.341,-1.06,0.601,-1.19,3.18,2.45,2.61,3.31,0.58,1.15,1.38,0.196,-0.78
CGAACTAGGTCAGAACAGGACAGCGAAGGATGAT,6.88,7.17,2.58,2.2,1.18,0.861,-0.18,1.86,0.0245,2.88,2.08,2.39,3.18,0.432,1.39,3.82,0.236,-0.0467
CCTACTGGTCCATTCAGAGGTCATTGATCATATG,0.337,1.32,-0.102,0.307,3.17,4.52,4.29,4.42,1.99,2.89,4.13,3.66,2.62,1.73,3.92,2.91,2.07,4.16
ATCTCTAGGTAACCAATTTCAGTGAATGCCGAAC,3.89,2.94,1.28,1.42,0.77,0.453,0.601,0.264,0.959,0.458,0.515,0.324,0.586,0.556,0.198,0.887,0.984,0.312
CGAACTAGGTCAAGGAGAGTGAATCTCCGCACGC,8.29,7.9,1.48,0.243,0.896,0.744,-0.41,1.44,-0.0147,3.74,2.9,3.91,4.76,1.44,2.85,2.28,0.799,-0.00315
CCGACTGGGGCATAAGGTTACCAGAAGCCAGCCC,3.11,3.13,-1.29,-1.2,0.743,0.265,-0.64,1.84,-0.798,1.78,1.99,1.86,1.08,-0.501,1.26,2.28,1.23,-0.301
CTACCAAGGTGAACAAGGTCGTTGCTTACTATTC,2.88,2.58,0.0347,-0.195,1.15,3.08,1.88,2.64,-0.135,2.23,2.09,1.83,1.34,1.73,2.12,3.15,2.03,2.89
